From PubChem BioAssay (Tox21)
Inconclusive results are not listed. Unmarked numbers belong to inactive results. The source made the active and inactive calls. The call rests on the fitted dose curve; in most records, active means well fitted cell-killing curve with a large enough effect in the repeat runs; inconclusive means weak or mixed curves, or effect the other way; inactive means no such curve, though single readings can be large or run the other way.

Experiment: qHTS assay for identifying genotoxic compounds that show differential cytotoxicity against isogenic chicken DT40 cell lines with known DNA damage response pathways - wild type cell line (AID 743012); further: nearly all actives have a fitted effect of over 60% in size
Conditions: DT40 wild type chicken cells viability, CellTiter-Glo, 40 h; series mostly up to 68.4 µM; activity change, negative = cytotoxicity: at the top concentration
Text: U.S. Tox21 Program National Center for Advancing Translational Sciences [NCATS] NIH Chemical Genomics Center [NCGC] U.S. Environmental Protection Agency [EPA] National Institutes of Environmental Health Sciences [NIEHS] National Toxicology Program [NTP] U.S. Food and Drug Administration [FDA] Tox21 Assay Overview: DNA repair pathways play a critical role in cellular homeostasis by repairing DNA damage induced by endogenous processes and xenobiotics. Isogenic chicken DT40 cell lines deficient in different DNA repair pathways can be used to identify genotoxic compounds and aid in characterizing the nature of the DNA damage induced. Two DNA repair-deficient cell lines with disrupted genes, Rad54/Ku70 or Rev3, were used to screen the Tox21 10K compound library. Possible genotoxicity was based on the presence of a significant increase in cytotoxicity in one or more of the DNA repair-deficient cell lines compared to that observed in the parental DNA repair-proficient cell line. CellTiter Glo viability assay (Promega, Madison, WI) was used to measure cell viability in these cells after compound treatment. This assay includes the data from the wild type cell line.
Tox21 Assay Protocol Summary: 300 DT40 wild type cells in 5 uL/well were dispensed into white, solid-bottom 1536-well plates using a Multidrop Combi (ThermoFisher Scientific, Waltham, MA) dispenser. After the assay plates were incubated at 37 C/5% CO2 for approximately 0.5 hour, 23 nL of compounds dissolved in DMSO, positive controls or DMSO only was transferred into the assay plate by a pintool work station (Kalypsys, San Diego, CA). The assay plates were incubated at 37 C/5% CO2 for 40 hours. After 5 uL per well of CellTiter-Glo reagent was added into each well of the assay plates, the plates were incubated for 30 min at room temperature and the luminescence intensity of the plates was measured using a ViewLux (PerkinElmer, Shelton, CT) plate reader.
On the % scale 0 is the no-effect control and ±100 the full control effect; potency means the concentration at half of the fitted maximal effect.

SMILES	Potency	activity change, negative = cytotoxicity
COC(=O)C1=C(C)NC(C)=C(C(=O)OCC(C)=O)C1c1ccccc1[N+](=O)[O-] (stereo not given)	5.96 µM (active)	–
CC(C)[N+](C)(C)CC(O)COc1cccc2ccccc12 (stereo not given)	–	0.732%
CC(=O)OC(C)(C)C	–	13.9%
CC(C)=CCC/C(C)=C/C(=O)O	–	3.35%
C=CCOCC(O)CS(=O)(=O)O (stereo not given)	–	7.62% [at 95 µM]
CCCCCCCCCCCCCCCCCCOCC(O)CO (stereo not given)	–	16.6%
CCCCC=O	–	17.9%
Cc1ccc(N)cc1[N+](=O)[O-]	–	1.48% [at 95 µM]
CCCCCCCCCCC1CO1 (stereo not given)	61.1 µM (active)	–
C=CCSCC1Nc2cc(Cl)c(S(N)(=O)=O)cc2S(=O)(=O)N1 (stereo not given)	–	-0.137%
COc1cccc(OC)c1	–	18.7%
CC(C)(C)N(CCO)CCO	–	10.2% [at 95 µM]
CC(C)=CC(=O)O	–	1.51%
N[C@@H](CS)C(=O)O	–	0.912% [at 95 µM]
CC(C)(C)OC(=O)N1C[C@@H](F)C[C@H]1C(=O)O	–	30.8% [at 95 µM]
CCC(C)(C)C1CCC(OC)CC1 (stereo not given)	–	2.08%
CCC(=O)c1cccc(Cl)c1	–	-15.3% [at 95 µM]
C1C2OC2C2C1C1CC2C2OC12 (stereo not given)	–	3.31% [at 95 µM]
O=S(=O)(c1cccc2cnccc12)N1CCCNCC1	–	-16.2%
CCCCc1ccc2cccc(S(=O)(=O)O)c2c1	–	-0.651%

SMILES	Potency	activity change, negative = cytotoxicity
CCCc1ccccc1O	–	3.72%
CC1=CC(=O)CCC1	–	10.6%
COc1cccc(Br)c1	–	-1.7%
C=CC(=O)OCCCCCC	–	2.08%
CSc1nc(NC2CC2)nc(NC(C)(C)C)n1	54.5 µM (active)	–
C=CCn1c(=O)n([C@@H]2O[C@H](CO)[C@@H](O)[C@H]2O)c2nc(N)[nH]c(=O)c21	–	-4.2%
Nc1[nH]c(=O)ncc1F	–	15.6% [at 31.4 µM]
CCCOc1ccccc1-c1nc2n[nH]nc2c(=O)[nH]1	–	-0.14%
COc1ccc(NC(C)=O)cc1	–	-2.82% [at 95 µM]
O=[N+]([O-])c1ccc(Oc2ccc([N+](=O)[O-])cc2)cc1	–	8.78% [at 95 µM]
CCCOCC(C)OCC(C)O (stereo not given)	–	0.499% [at 95 µM]
OCCN1C[C@H](O)[C@@H](O)[C@H](O)[C@H]1CO	–	11.2%
C=C[Si](OC)(OC)OC	–	7.55%
O=C1C(CCS(=O)c2ccccc2)C(=O)N(c2ccccc2)N1c1ccccc1 (stereo not given)	–	0.165% [at 31.4 µM]
C1CCCCCCCCCCC1	–	-2.91% [at 31.4 µM]
CC(C)CCCCCCN	–	7.71%
CNc1ncnc2nc[nH]c12	–	-0.735% [at 95 µM]
CN(C)C(=O)C(CCN1CCC(O)(c2ccc(Cl)cc2)CC1)(c1ccccc1)c1ccccc1	5.96 µM (active)	–
CCCCCCCCC=O	–	10%
COc1cc(O)cc(O)c1	–	-17.4%
